Results filed as inconclusive are left out. Activity calls are given as the source filed them.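 How the source made its calls, unless noted: active means normalized viability below 100% at a tested concentration; inactive means the rest.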
What was measured:
[1] = growth inhibition of DIPG glioma cells, dose response, cell-based, SU-DIPG-XVII, MIPE5.0, CellTiter-Glo, qHTS (AID 1347060; cut-off not given, nearly all actives have AC50 up to about 26 µM;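 on AC50: cells exposed to compound for 48 hours before viability readout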); conditions: SU-DIPG-XVII viability, CellTiter-Glo ATP luminescence
[2] = growth inhibition of DIPG glioma cells, dose response, cell-based, SU-DIPG-XIII, MIPE4.0, CellTiter-Glo, qHTS (AID 1347061; cut-off not given, nearly all actives have AC50 up to about 37 µM;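 further: cells exposed to compound for 48 hours before readout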); conditions: SU-DIPG-XIII viability, CellTiter-Glo ATP luminescence
[3] = growth inhibition of DIPG glioma cells, dose response, cell-based, JHH-DIPG-1, MIPE4.0, CellTiter-Glo, qHTS (AID 1347062; cut-off not given, nearly all actives have AC50 up to about 27 µM;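 on AC50: cells exposed to compound for two days before readout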); conditions: JHH-DIPG-1 viability, CellTiter-Glo ATP luminescence
[4] = growth inhibition of DIPG glioma cells, dose response, cell-based, SU-DIPG-IV, MIPE4.0, CellTiter-Glo, qHTS (AID 1347063; cut-off not given, nearly all actives have AC50 up to about 30 µM;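 further: compound exposure lasted 48 hours before the viability readout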); conditions: SU-DIPG-IV viability, CellTiter-Glo ATP luminescence
[5] = growth inhibition of DIPG glioma cells, dose response, cell-based, SU-DIPG-XIII, MIPE5.0, CellTiter-Glo, qHTS (AID 1347064; cut-off not given, nearly all actives have AC50 up to about 23 µM;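 on AC50: cells exposed to compound for 48 hours before the viability read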); conditions: SU-DIPG-XIII viability, CellTiter-Glo ATP luminescence
[6] = viability loss in pontine glioma line – cell-based, SU-DIPG-XXV, MIPE5.0, CellTiter-Glo, qHTS, dose response (AID 1347065; cut-off not given, nearly all actives have AC50 up to about 26 µM;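 further: cells exposed to compound for 48 hours before ATP readout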); conditions: CellTiter-Glo ATP luminescence
[7] = SU-DIPG-VI glioma cell viability, MIPE4.0 library, CellTiter-Glo luminescence, qHTS (AID 1347066; cut-off not given, nearly all actives have AC50 up to about 30 µM;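 further: cells exposed to compound for 48 hours before readout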); conditions: CellTiter-Glo ATP luminescence
[8] = JHH-DIPG-1 glioma cell viability, MIPE5.0 library, CellTiter-Glo luminescence, qHTS (AID 1347067; cut-off not given, nearly all actives have AC50 up to about 26 µM;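 further: cells exposed to compound for 48 hours before readout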); conditions: JHH-DIPG-1 glioma viability, CellTiter-Glo ATP luminescence
[9] = SU-DIPG-XXV glioma cell viability, MIPE5.0 library, qHTS (AID 1347068; cut-off not given, nearly all actives have IC50 up to about 30 µM;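 on IC50: cells exposed to compound for 48 hours before viability readout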)
[10] = sensitizers of A549 cells to miR-34 induction, primary screen, imaging, A549 dox-inducible miR-34, nuclei and caspase counts (AID 1347080;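 active means compounds whose cell count with miR-34 switched on is under 0.7 times the count with it off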); conditions: A549 miR-34 inducible, Hoechst nuclei count, 48 h
[11] = survival rescue of mitochondrial mutant cells in low glucose, primary screen, MELAS cybrids, Rieske KO mouse fibroblasts, CellTiter-Glo (AID 1508586;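 active means mean z-score across replicates of 1.96 or higher in either the MELAS or the Rieske mutant cell line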;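 further: z relative to plate mean and SD of compound and empty wells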)
[12] = modifiers of HSF1 nuclear foci, imaging, Selleck Cancer Library (AID 1347162; in the data active means plate-normalised HSF1 focus index below about 0.46); conditions: human cells, at 10 µM; SSMD: measured here: HSF1 foci SSMD mean; cell count: measured here: cell number; plate-normalised HSF1 focus index: stronger effect = lower value
[13] = ovarian cancer cell viability with rucaparib, profiling panel, oncology-focused library, rucaparib conditional (AID 1508598); conditions: patient-derived ovarian cancer cells, CellTiter-Glo viability, 144 h, stronger effect = lower value
[14] = stronger effect = lower value, cell number ratio, induced over uninduced
[15] = measured here: relative caspase fold change +Dox/-Dox
[16] = measured here: total cells with miR-34 induction, stronger effect = lower value
[17] = measured here: total cells without miR-34 induction
[18] = MELAS cybrid survival, CellTiter-Glo 48 h, stronger effect = higher value
[19] = Rieske KO mouse fibroblast survival, CellTiter-Glo 72 h
[20] = at 0.000305 µM, OCI-C5x cells, with rucaparib 10 µM, 100% = cells with rucaparib alone
[21] = at 0.000305 µM, OCI-C5x cells, without rucaparib
[22] = at 0.000305 µM, OCI-P5x cells, with rucaparib 20 µM, 100% = cells with rucaparib alone
[23] = at 0.000305 µM, OCI-P5x cells, without rucaparib
[24] = at 0.00122 µM, OCI-C5x cells, with rucaparib 10 µM, 100% = cells with rucaparib alone
[25] = at 0.00122 µM, OCI-C5x cells, without rucaparib
[26] = at 0.00122 µM, OCI-P5x cells, with rucaparib 20 µM, 100% = cells with rucaparib alone
[27] = at 0.00122 µM, OCI-P5x cells, without rucaparib
[28] = at 0.00488 µM, OCI-C5x cells, with rucaparib 10 µM, 100% = cells with rucaparib alone
[29] = at 0.00488 µM, OCI-C5x cells, without rucaparib
[30] = at 0.00488 µM, OCI-P5x cells, with rucaparib 20 µM, 100% = cells with rucaparib alone
[31] = at 0.00488 µM, OCI-P5x cells, without rucaparib
[32] = at 0.0195 µM, OCI-C5x cells, with rucaparib 10 µM, 100% = cells with rucaparib alone
[33] = at 0.0195 µM, OCI-C5x cells, without rucaparib
[34] = at 0.0195 µM, OCI-P5x cells, with rucaparib 20 µM, 100% = cells with rucaparib alone
[35] = at 0.0195 µM, OCI-P5x cells, without rucaparib
[36] = at 0.0781 µM, OCI-C5x cells, with rucaparib 10 µM, 100% = cells with rucaparib alone
[37] = at 0.0781 µM, OCI-C5x cells, without rucaparib
[38] = at 0.0781 µM, OCI-P5x cells, with rucaparib 20 µM, 100% = cells with rucaparib alone
[39] = at 0.0781 µM, OCI-P5x cells, without rucaparib
[40] = at 0.313 µM, OCI-C5x cells, with rucaparib 10 µM, 100% = cells with rucaparib alone
[41] = at 0.313 µM, OCI-C5x cells, without rucaparib
[42] = at 0.313 µM, OCI-P5x cells, with rucaparib 20 µM, 100% = cells with rucaparib alone
[43] = at 0.313 µM, OCI-P5x cells, without rucaparib
[44] = at 1.25 µM, OCI-C5x cells, with rucaparib 10 µM, 100% = cells with rucaparib alone
[45] = at 1.25 µM, OCI-C5x cells, without rucaparib
[46] = at 1.25 µM, OCI-P5x cells, with rucaparib 20 µM, 100% = cells with rucaparib alone
[47] = at 1.25 µM, OCI-P5x cells, without rucaparib
[48] = at 5 µM, OCI-C5x cells, with rucaparib 10 µM, 100% = cells with rucaparib alone
[49] = at 5 µM, OCI-C5x cells, without rucaparib
[50] = at 5 µM, OCI-P5x cells, with rucaparib 20 µM, 100% = cells with rucaparib alone
[51] = at 5 µM, OCI-P5x cells, without rucaparib

O=C(NC1CCOCC1)c1ccc(-c2cc(-c3cn[nH]c3-c3ccccn3)ccn2)cc1
10600: cell count [10, 17]
0.682: z-score [11, 19]
0.736: fold change [10, 15]
inactive: outcome [1] | outcome [2] | outcome [3] | outcome [4] | outcome [5] | outcome [6] | outcome [7] | outcome [8] | outcome [9] | fold change [10, 14] 0.83 | z-score [11, 18] -0.384
8800: cell count [10, 16]

Cc1cnc(Nc2ccc(N3CCN(C)CC3)cc2)nc1Nc1cccc(S(=O)(=O)NC(C)(C)C)c1
inactive: fold change [10, 14] 1.22 | z-score [11, 18] 1.59
active: AC50 [1] 2950 nM | AC50 [2] 5900 nM | AC50 [3] 5900 nM | AC50 [4] 6620 nM | AC50 [5] 2950 nM | AC50 [6] 1860 nM | AC50 [7] 14800 nM | AC50 [8] 2950 nM | IC50 [9] 4680 nM
1880: cell count [10, 17]
2300: cell count [10, 16]
0.413: fold change [10, 15]
-3.35: z-score [11, 19]

COc1ncc(-c2ccc3nccc(-c4ccnnc4)c3c2)cc1NS(=O)(=O)c1ccc(F)cc1F
inactive: fold change [10, 14] 1.04 | plate-normalised HSF1 focus index [12] 0.907 | z-score [11, 18] 1.15 | viability [13, 20] 107% | viability [13, 21] 105%
-2.62: z-score [11, 19]
6380: cell count [12]
0.656: fold change [10, 15]
1220: cell count [10, 17]
1270: cell count [10, 16]
-1.81: SSMD [12]
active: AC50 [1] 26.3 nM | AC50 [2] 46.9 nM | AC50 [3] 1660 nM | AC50 [4] 10.5 nM | AC50 [5] 46.8 nM | AC50 [6] 16.6 nM | AC50 [7] 33.2 nM | AC50 [8] 93.4 nM | IC50 [9] 105 nM | viability [13, 22] 86.7% | viability [13, 23] 84.8% | viability [13, 24] 84.7% | viability [13, 25] 89.8% | viability [13, 26] 67.8% | viability [13, 27] 69.1% | viability [13, 28] 62.5% | viability [13, 29] 53.2% | viability [13, 30] 43.9% | viability [13, 31] 46.3% | viability [13, 32] 39.4% | viability [13, 33] 37.6% | viability [13, 34] 31.6% | viability [13, 35] 27% | viability [13, 36] 32.8% | viability [13, 37] 30.6% | viability [13, 38] 24.3% | viability [13, 39] 17.1% | viability [13, 40] 23.7% | viability [13, 41] 23.6% | viability [13, 42] 17.6% | viability [13, 43] 11% | viability [13, 44] 23.9% | viability [13, 45] 23.5% | viability [13, 46] 13.9% | viability [13, 47] 8.06% | viability [13, 48] 10.5% | viability [13, 49] 9.68% | viability [13, 50] 2.14% | viability [13, 51] 1.41%

O=C(c1ccc(C(=O)N2CCC(N3CCCC3)CC2)c(Nc2ccccc2)c1)N1CCC(N2CCCC2)CC1
1.63: fold change [10, 15]
-0.294: z-score [11, 19]
8920: cell count [10, 17]
inactive: outcome [1] | outcome [2] | outcome [3] | outcome [4] | outcome [5] | outcome [6] | outcome [7] | outcome [8] | outcome [9] | fold change [10, 14] 0.897 | z-score [11, 18] -0.111
8000: cell count [10, 16]

CCC[C@H](NC(=O)/C(C#N)=C/c1cccc(Br)n1)c1ccccc1
inactive: viability [13, 20] 119% | viability [13, 21] 122% | viability [13, 23] 113% | viability [13, 24] 114% | viability [13, 25] 137% | viability [13, 27] 111% | viability [13, 28] 121% | viability [13, 29] 137% | viability [13, 31] 114% | viability [13, 32] 111% | viability [13, 33] 135% | viability [13, 34] 104% | viability [13, 35] 110% | viability [13, 36] 108% | viability [13, 37] 128% | viability [13, 38] 104% | viability [13, 39] 128% | viability [13, 40] 126% | viability [13, 41] 134% | viability [13, 42] 102% | viability [13, 43] 123% | viability [13, 44] 106% | viability [13, 45] 141% | viability [13, 47] 111% | viability [13, 49] 102%
-18.6: SSMD [12]
6540: cell count [12]
active: AC50 [1] 3320 nM | AC50 [2] 26400 nM | AC50 [3] 3320 nM | AC50 [4] 2350 nM | AC50 [5] 3320 nM | AC50 [6] 2630 nM | AC50 [7] 9350 nM | AC50 [8] 4680 nM | IC50 [9] 16600 nM | plate-normalised HSF1 focus index [12] 0.0433 | viability [13, 22] 94.8% | viability [13, 26] 95.1% | viability [13, 30] 98.7% | viability [13, 46] 46.8% | viability [13, 48] 8.18% | viability [13, 50] 2.03% | viability [13, 51] 8.95%

CN1c2cc(O)c(N=NC(N)=O)cc2CC1S(=O)(=O)O (centres undefined)
9600: cell count [10, 16]
0.79: z-score [11, 19]
inactive: outcome [1] | outcome [2] | outcome [3] | outcome [4] | outcome [5] | outcome [6] | outcome [7] | outcome [8] | outcome [9] | fold change [10, 14] 0.929 | z-score [11, 18] -0.39
0.61: fold change [10, 15]
10300: cell count [10, 17]

Source: PubChem BioAssay
